Among the data in the supplement of paper PMC10849652 are log2 fold change values, retold here.

Test in all cases: log2 fold change, soluble protein after heating vs DMSO (PISA); higher = thermal stabilisation; K562 cells, 10 uM, 30 min; active = over 0.2 and 3.5 SD of the protein, either way, in both replicates (recomputed)
Compound in test [1]: CCN(CCCOc1ccc2c(Nc3cc(CC(=O)Nc4cccc(F)c4)[nH]n3)ncnc2c1)CCOP(=O)(O)O [barasertib]
In short, it runs like this: (§1)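 For each measurement, 10 μM compound was applied for 30 min to K562 cells at 2×10^6 cells/mL. Aliquots were heated for 3 min across 48°C-58°C, pooled, and extracted in PBS with 0.5% NP-40 at 4°C; the supernatant after 21,000xg for 90 min was soluble protein. This was quantified by TMTpro 16plex LC-MS/MS with channel sums equalised, and thermal stability was reported relative to control samples from duplicates, on a log2 fold-change scale.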

Compound in test [2]: CC[C@@H]1C(=O)N(C)c2cnc(Nc3ccc(C(=O)NC4CCN(C)CC4)cc3OC)nc2N1C1CCCC1
In short, it runs like this:
as §1

Compound in test [3]: CN(CCOC1=CC=C(C=C1)C[C@H]2C(=O)NC(=O)S2)C3=CC=CC=N3 (racemic) [rosiglitazone]
In short, it runs like this: as §1

Compound in test [4]: CC1=C(C=C(C=C1)NC(=O)C2=CC(=CC=C2)C(C)(C)C#N)NC3=CC4=C(C=C3)N=CN(C4=O)C
In short, it runs like this: as §1

Compound in test [5]: CC1=CC=C(C=C1)SC2=C3C=C(SC3=CN=C2)C(=O)N
The essentials: as §1

Compound in test [6]: CCCCN(Cc1ccc(C(=O)NO)cc1)C(=O)Nc1ccccc1 [Nexturastat A]
In short, it runs like this:
as §1

Compound in test [7]: CCCS(=O)(=O)Nc1ccc(F)c(C(=O)c2c[nH]c3ncc(Cl)cc23)c1F
In short, it runs like this:
as §1

Compound in test [8]: CCN(CC)Cc1ccc2cc(COC(=O)Nc3ccc(C(=O)NO)cc3)ccc2c1 [givinostat]
The essentials: as §1

Compound in test [9]: CC[C@@H]1C(=O)N(C)c2cnc(Nc3ccc(C(=O)N[C@H]4CC[C@H](N5CCN(CC6CC6)CC5)CC4)cc3OC)nc2N1C(C)C [volasertib]
The essentials:
as §1

Compound in test [10]: CC[C@H](C)N1C=C(C2=C(C=C(C=C21)C3=CN=C(C=C3)N4CCNCC4)C(=O)NCC5=C(C=C(NC5=O)C)C)C
The essentials: as §1

Compound in test [11]: CC[C@H](C)[C@@H](C(=O)N[C@@H]([C@@H](C)O)C(=O)N[C@@H](CC(C)C)C(=O)[C@]1(CO1)C)NC(=O)[C@H]([C@@H](C)CC)N(C)C(=O)C [epoxomicin]
The essentials:
as §1

Compound in test [12]: CCn1c(C(=O)N(C2CC2)C2CC2)cc2c3c(ncn3C)c(Nc3cc(C)n(C)n3)nc21
In short, it runs like this:
as §1

Compound in test [13]: CCn1cc(-c2ccnc3[nH]c(-c4cccc(CN(C)C)c4)cc23)c(-c2ccc(NC(=O)N(C)C)cc2)n1
The essentials: as §1

Compound in test [14]: CN1C2=C(C3=C1C(=O)N(N=C3)CC4=CC(=CC=C4)N)SC(=C2)S(=O)C
In short, it runs like this: as §1

Compound in test [15]: CN1CCC(CNc2ccc3ncc(-c4cccc(OC(F)(F)F)c4)n3n2)CC1
In short, it runs like this: as §1

Compound in test [16]: CC1=C(C=C(C=C1)NC(=O)C2=CC(=CC=C2)N(C)C)NC(=O)C3=CC=C(C=C3)O
The essentials: as §1

Compound in test [17]: CCCS(=O)(=O)Nc1ccc(F)c(C(=O)c2c[nH]c3ncc(-c4ccc(Cl)cc4)cc23)c1F [vemurafenib]
In short, it runs like this: as §1

Compound in test [18]: CCCc1cc(C)[nH]c(=O)c1CNC(=O)c1cc(-c2ccnc(N3CCN(C)CC3)c2)cc2c1cnn2C(C)C
In short, it runs like this:
as §1

Compound in test [19]: CN(C)CC(=O)Nc1ccc2[nH]c(=O)c3ccccc3c2c1
In short, it runs like this: as §1

Compound in test [20]: CC1=NC(=CC=C1)C2=C(N=C(N2)C(C)(C)C)C3=CC4=NC=CN=C4C=C3
The essentials:
as §1

The full data set covers some 7,900 targets. This sample favours those with a hit. About 0.6% of all pairs of compound and target were hits. Unmarked numbers belong to inactive results.

Sequence of UniProt Q13796 (Q13796 whole entry, looked up): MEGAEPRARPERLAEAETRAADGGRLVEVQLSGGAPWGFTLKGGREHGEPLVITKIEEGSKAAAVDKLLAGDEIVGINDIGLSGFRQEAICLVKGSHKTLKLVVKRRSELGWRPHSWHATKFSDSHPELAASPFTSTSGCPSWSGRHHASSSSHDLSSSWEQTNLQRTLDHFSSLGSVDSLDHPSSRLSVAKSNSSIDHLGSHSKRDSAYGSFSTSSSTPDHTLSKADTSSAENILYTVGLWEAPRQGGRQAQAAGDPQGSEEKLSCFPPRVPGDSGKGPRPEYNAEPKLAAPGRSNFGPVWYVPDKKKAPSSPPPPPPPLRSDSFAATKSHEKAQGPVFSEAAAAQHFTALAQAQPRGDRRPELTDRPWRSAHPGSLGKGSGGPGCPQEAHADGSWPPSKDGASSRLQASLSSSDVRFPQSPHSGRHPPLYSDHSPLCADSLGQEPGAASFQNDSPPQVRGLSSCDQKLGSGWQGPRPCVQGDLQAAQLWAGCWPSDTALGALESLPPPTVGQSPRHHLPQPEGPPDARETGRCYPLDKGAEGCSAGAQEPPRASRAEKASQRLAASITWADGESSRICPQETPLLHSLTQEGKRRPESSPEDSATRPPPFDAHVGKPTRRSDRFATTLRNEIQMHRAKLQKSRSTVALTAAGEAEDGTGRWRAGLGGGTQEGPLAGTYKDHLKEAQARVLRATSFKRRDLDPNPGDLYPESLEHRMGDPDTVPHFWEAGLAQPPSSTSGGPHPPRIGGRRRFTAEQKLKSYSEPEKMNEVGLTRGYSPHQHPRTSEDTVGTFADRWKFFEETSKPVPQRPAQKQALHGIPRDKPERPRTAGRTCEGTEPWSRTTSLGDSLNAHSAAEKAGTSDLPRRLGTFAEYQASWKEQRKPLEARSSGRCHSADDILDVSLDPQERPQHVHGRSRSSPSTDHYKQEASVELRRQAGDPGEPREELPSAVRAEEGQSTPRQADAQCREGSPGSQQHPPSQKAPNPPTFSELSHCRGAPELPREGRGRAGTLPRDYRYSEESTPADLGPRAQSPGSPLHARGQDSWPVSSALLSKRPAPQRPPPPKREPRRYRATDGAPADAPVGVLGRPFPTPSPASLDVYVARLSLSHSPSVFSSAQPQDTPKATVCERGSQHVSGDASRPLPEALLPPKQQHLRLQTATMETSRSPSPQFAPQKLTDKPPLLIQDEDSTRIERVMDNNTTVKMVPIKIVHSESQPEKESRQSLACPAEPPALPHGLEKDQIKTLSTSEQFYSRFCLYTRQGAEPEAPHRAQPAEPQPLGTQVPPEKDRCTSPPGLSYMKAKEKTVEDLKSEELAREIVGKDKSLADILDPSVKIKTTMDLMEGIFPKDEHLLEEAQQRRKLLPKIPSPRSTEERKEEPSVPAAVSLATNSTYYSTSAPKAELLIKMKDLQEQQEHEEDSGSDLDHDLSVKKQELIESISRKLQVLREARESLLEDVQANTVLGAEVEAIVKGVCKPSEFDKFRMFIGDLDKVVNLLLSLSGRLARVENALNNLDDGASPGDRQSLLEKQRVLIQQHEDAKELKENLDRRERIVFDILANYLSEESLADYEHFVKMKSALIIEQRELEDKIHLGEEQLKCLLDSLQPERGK
Sequence of UniProt Q5VUM1 (Q5VUM1 whole entry, looked up): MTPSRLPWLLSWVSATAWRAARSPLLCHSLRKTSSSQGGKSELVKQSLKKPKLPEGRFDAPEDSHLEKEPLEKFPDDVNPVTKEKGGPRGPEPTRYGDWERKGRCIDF
Sequence of UniProt Q96LZ7 (Q96LZ7 whole entry, looked up): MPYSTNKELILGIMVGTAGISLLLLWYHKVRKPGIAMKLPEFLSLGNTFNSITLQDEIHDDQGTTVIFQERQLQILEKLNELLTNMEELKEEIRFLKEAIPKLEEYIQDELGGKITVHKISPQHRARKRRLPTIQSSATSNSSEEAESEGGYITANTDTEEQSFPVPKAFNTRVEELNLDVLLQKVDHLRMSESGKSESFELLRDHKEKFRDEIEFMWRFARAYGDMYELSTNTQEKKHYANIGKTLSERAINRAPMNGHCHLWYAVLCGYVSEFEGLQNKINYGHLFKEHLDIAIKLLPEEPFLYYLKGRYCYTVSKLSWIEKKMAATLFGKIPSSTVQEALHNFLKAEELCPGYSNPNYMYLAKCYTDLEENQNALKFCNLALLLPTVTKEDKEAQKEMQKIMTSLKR
Sequence of UniProt Q6R327 (Q6R327 whole entry, looked up): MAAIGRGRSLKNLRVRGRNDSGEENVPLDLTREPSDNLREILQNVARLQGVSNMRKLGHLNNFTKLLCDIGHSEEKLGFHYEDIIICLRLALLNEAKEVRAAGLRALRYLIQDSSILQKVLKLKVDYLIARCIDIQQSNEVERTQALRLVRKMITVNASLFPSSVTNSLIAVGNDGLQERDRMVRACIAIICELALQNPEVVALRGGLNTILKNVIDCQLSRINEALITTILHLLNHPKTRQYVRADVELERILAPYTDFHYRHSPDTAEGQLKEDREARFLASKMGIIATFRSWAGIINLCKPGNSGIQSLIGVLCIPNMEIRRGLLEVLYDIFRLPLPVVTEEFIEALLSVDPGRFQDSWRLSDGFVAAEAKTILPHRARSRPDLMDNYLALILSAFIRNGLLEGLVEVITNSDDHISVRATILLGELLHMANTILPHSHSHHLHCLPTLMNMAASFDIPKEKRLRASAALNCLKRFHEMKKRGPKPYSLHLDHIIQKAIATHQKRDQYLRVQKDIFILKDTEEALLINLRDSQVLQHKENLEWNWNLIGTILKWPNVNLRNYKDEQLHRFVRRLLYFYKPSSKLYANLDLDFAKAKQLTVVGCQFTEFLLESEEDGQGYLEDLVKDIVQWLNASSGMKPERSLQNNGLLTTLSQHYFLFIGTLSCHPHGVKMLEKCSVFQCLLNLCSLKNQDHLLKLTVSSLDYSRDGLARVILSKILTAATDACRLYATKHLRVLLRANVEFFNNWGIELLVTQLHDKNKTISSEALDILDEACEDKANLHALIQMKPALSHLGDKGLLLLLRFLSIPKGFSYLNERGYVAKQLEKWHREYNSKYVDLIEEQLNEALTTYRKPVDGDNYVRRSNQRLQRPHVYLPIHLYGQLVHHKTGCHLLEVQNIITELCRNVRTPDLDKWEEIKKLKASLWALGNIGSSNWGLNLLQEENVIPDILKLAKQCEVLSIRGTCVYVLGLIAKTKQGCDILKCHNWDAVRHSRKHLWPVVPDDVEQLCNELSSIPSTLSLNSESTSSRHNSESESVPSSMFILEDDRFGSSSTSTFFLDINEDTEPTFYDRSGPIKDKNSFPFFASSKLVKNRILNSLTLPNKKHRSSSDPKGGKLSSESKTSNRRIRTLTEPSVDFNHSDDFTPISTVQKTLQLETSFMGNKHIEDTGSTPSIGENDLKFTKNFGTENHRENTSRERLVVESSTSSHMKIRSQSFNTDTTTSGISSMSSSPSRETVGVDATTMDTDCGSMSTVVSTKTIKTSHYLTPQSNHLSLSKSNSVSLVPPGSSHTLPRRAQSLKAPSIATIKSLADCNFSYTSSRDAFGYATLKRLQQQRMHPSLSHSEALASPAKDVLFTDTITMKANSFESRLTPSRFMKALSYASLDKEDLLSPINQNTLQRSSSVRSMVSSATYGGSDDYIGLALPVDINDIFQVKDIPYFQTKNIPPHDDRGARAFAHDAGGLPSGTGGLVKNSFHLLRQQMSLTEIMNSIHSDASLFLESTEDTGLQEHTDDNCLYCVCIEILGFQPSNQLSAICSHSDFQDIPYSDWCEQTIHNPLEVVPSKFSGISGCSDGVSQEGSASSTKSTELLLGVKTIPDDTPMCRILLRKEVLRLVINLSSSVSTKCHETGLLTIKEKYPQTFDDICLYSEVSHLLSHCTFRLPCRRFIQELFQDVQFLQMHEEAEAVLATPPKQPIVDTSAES
Sequence of UniProt O95716 (O95716 whole entry, looked up): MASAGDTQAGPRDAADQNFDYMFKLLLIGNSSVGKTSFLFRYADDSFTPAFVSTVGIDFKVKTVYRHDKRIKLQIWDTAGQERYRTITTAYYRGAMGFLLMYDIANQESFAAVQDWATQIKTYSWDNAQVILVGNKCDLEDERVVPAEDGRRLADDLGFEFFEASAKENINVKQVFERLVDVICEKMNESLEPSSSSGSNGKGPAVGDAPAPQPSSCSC
Sequence of UniProt Q9H4P4 (Q9H4P4 whole entry, looked up): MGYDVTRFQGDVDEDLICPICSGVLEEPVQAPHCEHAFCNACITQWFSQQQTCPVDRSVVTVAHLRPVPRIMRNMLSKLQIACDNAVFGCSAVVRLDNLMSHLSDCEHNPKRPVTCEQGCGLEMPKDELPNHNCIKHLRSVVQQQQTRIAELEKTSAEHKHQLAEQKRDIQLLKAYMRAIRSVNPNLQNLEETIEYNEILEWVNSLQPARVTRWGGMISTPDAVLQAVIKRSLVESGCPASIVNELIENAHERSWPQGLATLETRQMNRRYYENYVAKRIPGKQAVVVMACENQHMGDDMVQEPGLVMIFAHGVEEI

On to RNF41 (UniProt Q9H4P4), for which the log2 fold change is -0.15 in [1], 0.044 in test [2] and -0.073 in [3].

As to RICTOR isoform 3 (UniProt Q6R327), the log2 fold change in test [4] was -0.09; in [5], 0.074; in test [6] it was 0.25; in [7], 0.018; in [8] it was -0.057; in test [2], -0.271. In addition, the log2 fold change was -0.758 (active) in [9]; -0.033 in [10]; 0.064 in [11]; -0.585 in [12]; -0.083 in [13]; 0.265 in test [14]. Moreover, the log2 fold change in test [15] was -0.169.

In the case of RAB3D (UniProt O95716), the log2 fold change in test [16] is 0.074; in [5], 0.036; in [17] it was -0.113; in [7], 0.094; in [18] it was 0.032; in [8], -0.08. Besides, the log2 fold change in test [1] was 0.034; in [2], 0.039; in test [9], 0.025; in test [10] it was 0.097; in test [12], 0.067; in test [13], 0.041. Further, the log2 fold change in test [19] was -0.098; in [3], -0.013; in [14] it was 0.103; in test [15], 0.129.

Turning to RPS19 (UniProt M0R2L9), the log2 fold change in test [5] was -0.169; in test [7] it was -0.98; in test [18], 0.113; in [9], 0.492; in [10] it was -0.256.

In the case of SDHAF4 (UniProt Q5VUM1), the log2 fold change was -0.066 in test [4]; 0.053 in test [5]; 0.022 in test [20]; -0.039 in [6]; -0.065 in test [7]; -0.035 in test [18]. For the same target, the log2 fold change in test [8] was 0.368 (active); in test [1], -0.018; in test [2], 0.013; in [9] it was 0.075; in test [10], -0.045; in test [11] it was -0.066. Moreover, the log2 fold change is 0.162 in [12], 0.048 in test [3] and -0.014 in test [14].

As for SHROOM2 (UniProt Q13796), the log2 fold change in test [4] is -0.104; in test [5], 0.011; in [20] it was -0.206; in [6], 0.763 (active); in [17], -0.078; in test [7], -0.179. Besides, the log2 fold change in test [18] was -0.207; in test [8], 0.238; in test [1], 0.071; in test [2] it was 0.027; in test [9] it was 0.068; in test [10], -0.243. Also, the log2 fold change is -0.136 in test [11]; -0.203 in test [12]; -0.072 in [13]; -0.021 in [19]; 0.058 in [3]; -0.103 in test [14]. For the same target, the log2 fold change in [15] was -0.094.

For the target RMDN2 isoform 2 (UniProt Q96LZ7), the log2 fold change in [16] is -0.022; in test [20], -0.127; in [17], 0.217; in [18] it was -0.196; in test [10], 0.068; in test [19] it was -0.167.
